# Data: PubChem BioAssay AID602393 (Broad Institute, 2012)
# The whole screen tested about 350,000 compounds, of which about 7,000 (2%) were called active. Shown is part of a subset that was picked to be rich in actives. Values without a mark were called inactive. Rule as the data show it: active = activation above about 40%; inconclusive = no clear call, values can overlap the other calls; inactive = below that.
# Assay: Bmi1 luciferase reporter increase in mESCs, primary screen, esBAF inhibitor project, mouse ES cells, Bmi1 luciferase knock-in, single point (AID 602393);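 also: 0% = median of the plate's neutral control wells and 100% = double that signal; a rise in the Bmi1 reporter signal indicates esBAF inhibition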
# Details: 24 h, at 12.5 µM, active compounds read high, 100% = twice the neutral-well signal
row,SMILES,reporter increase
1,CC(=O)NC(c1cccc(F)c1)c1nc(-c2cccc(F)c2)cs1 (centres undefined),1.42%
2,CCOC(=O)c1c(C)oc(C)c(C(=O)OCC)c1=O,-9.85%
3,Cc1ccc(-n2c(SCC(=O)N3CCC(C(=O)O)CC3)nc3ccccc3c2=O)cc1C,42% (active)
4,CN1CCN(C(=O)C[C@H]2C[C@H]3c4cc(NC(=O)C5CCC5)ccc4O[C@H]3[C@H](CO)O2)CC1,1.39%
5,COC(=O)/C(=C1\Oc2ccc(C(C)(C)C)cc2S1)C(F)(F)F,53.4% (active)
6,CCS(=O)(=O)c1ccc(-c2cccc(NC(=O)c3ccc(Br)o3)c2)nn1,-4.52%
7,COc1ccccc1NC(=O)N(C)C[C@@H]1Oc2ncc(Br)cc2C(=O)N([C@@H](C)CO)C[C@@H]1C,-5.49%
8,Cc1ccc(OCc2cc(C(=O)N(C)CCc3ccccc3)no2)cc1C,71.6% (active)
9,COc1ccc(C2CC(c3ccc([N+](=O)[O-])cc3)=NN2C(C)=O)cc1 (centres undefined),71.3% (active)
10,O=C(Cc1cccs1)N1CCCC(c2nc(-c3ccc(S(=O)(=O)N4CCCC4)cc3)no2)C1 (centres undefined),-3.86%
11,Brc1ccccc1/C=N/Nc1nc2ccccc2o1,66.2% (active)
12,CCNC(=O)C[C@@H]1CC[C@H]2[C@@H](COC[C@@H](O)CN2C(=O)c2cc(Cl)cc(Cl)c2)O1,-3.54%
13,CCC(=O)Nc1ccc2c(c1)OC[C@H](C)N(Cc1ccccc1F)C[C@H](C)[C@@H](OC)CN(C)C2=O,0.435%
14,CCn1c(SCC(=O)Nc2nccs2)nnc1-c1ccncc1,-8.57%
15,Cc1cc(NC(=O)COn2nnc3ccccc32)no1,-6.87%
16,COc1ccc(NC(=O)N(C)C[C@H]2OCCCC[C@@H](C)Oc3ccc(NC(=O)Nc4ccc5c(c4)OCO5)cc3C(=O)N([C@H](C)CO)C[C@@H]2C)cc1,49.3% (active)
17,Cc1ccc(/C=N/NC(=O)Cn2nc(C)c(Br)c2C)o1,-0.989%
18,C=CCn1nc(C(=O)OCC)cc1-c1sc(NC(=O)c2ccccc2)nc1C,4.24%
19,CNC(=O)c1csc(-c2ccccc2)n1,13.5%
20,CC1CCN(C(=O)COC(=O)c2cc(S(=O)(=O)N3CCOCC3)ccc2Cl)CC1,-5.57%
21,C[C@@H]1CCCCO[C@H](CN(C)C(=O)CCCN(C)C)[C@H](C)CN([C@H](C)CO)C(=O)c2cc(NC(=O)CCC(F)(F)F)ccc2O1,-8.36%
22,N#C[C@H]1[C@@H](c2ccc(C3=CCCCC3)cc2)[C@@H](CO)N1C(=O)Cc1ccncc1,2.63%
23,Cc1ccc(S(=O)(=O)/N=C(/Nc2ccc3[nH]c(=O)[nH]c3c2)c2ccccc2)cc1,3.61%
24,C[C@@H](NC(=O)C[C@@H]1CC[C@@H]2[C@H](COC[C@@H](O)CN2C(=O)Nc2cccc(F)c2)O1)c1ccccc1,11.2%
25,COc1cccc(-c2cn(CC[C@@H]3CC[C@@H](NC(C)=O)[C@@H](CO)O3)nn2)c1,-4.15%
26,CCC1([N+](=O)[O-])COC(c2ccc(C(C)C)cc2)OC1 (centres undefined),98.9% (active)
27,C[C@@H]1CCCCO[C@@H](CN(C)C(=O)c2ccccc2)[C@@H](C)CN([C@@H](C)CO)C(=O)c2cc(NS(=O)(=O)c3ccccc3)ccc2O1,12.6%

row,SMILES,reporter increase
1,O=C(COC(=O)c1ccccc1C(=O)c1ccccc1)c1ccco1,-5.33%
2,COc1ccccc1S(=O)(=O)N[C@@H]1CC[C@@H](CCn2cc(C3CCCCC3)nn2)O[C@H]1CO,4.02%
3,COc1ccccc1NC(=O)Nc1nc(CC(=O)Nc2ccccc2F)cs1,1.14%
4,COC(=O)C[C@@H]1CC[C@@H]2[C@@H](COc3ccc(NC(=O)C4CCOCC4)cc3C(=O)N2C)O1,1.18%
5,O=c1c2c(nc3n1CCCCC3)sc1c(O)cccc12,-22.9%
6,COCC#Cc1cnc2c(c1)C(=O)N([C@@H](C)CO)C[C@@H](C)[C@H](CN(C)C(=O)c1cnccn1)O2,3.45%
7,O=C(CCSc1ccccc1)N1CCN(c2ccccc2F)CC1,65.1% (active)
8,CCC(=O)N1C[C@H](C)[C@H](OC)CN(C)C(=O)c2ccc(NC(=O)c3cnccn3)cc2OC[C@@H]1C,-10.3%
9,C[C@@H]1CN([C@@H](C)CO)C(=O)Cc2cc(NC(=O)Nc3ccc(F)cc3)ccc2O[C@@H]1CN(C)C(=O)NC1CCCCC1,1.74%
10,COC(=O)c1cnc(Nc2cc(C)ccc2OC)c2ccccc12,-2.74%
11,C1=C(CCNc2ncnc3c2cnn3-c2ccccc2)CCCC1,69.7% (active)
12,CCCC#Cc1ccc([C@H]2[C@@H](CO)N3CCCCN(S(=O)(=O)Cc4ccccc4)C[C@H]23)cc1,-7.51%
13,CO[C@H]1CN(C)C(=O)c2cc(NC(C)=O)ccc2OC[C@H](C)N(C(=O)C2CC2)C[C@H]1C,-2.16%
14,Cn1c(NN)nc2sc3c(c2c1=O)CCC3,-3.52%
15,Cc1ccccc1C(=O)Nc1ccccc1Sc1ccccc1,-8.84%
16,Cc1ccc(Nc2ncnc3c2cnn3C)c(C)c1,-6%
17,C[C@@H]1CCCCO[C@@H](CN(C)C(=O)NC2CCCCC2)[C@H](C)CN([C@@H](C)CO)C(=O)c2cc(NC(=O)Nc3ccc(F)cc3)ccc2O1,3.77%
18,C/C=C/c1cnc2c(c1)C(=O)N([C@@H](C)CO)C[C@H](C)[C@H](CN(C)C(=O)CN1CCOCC1)O2,1.11%
19,Cc1ccc(/C=N/NC(=O)c2sccc2OCc2ccc(F)cc2)cc1,53.7% (active)
20,CCOC(=O)CSc1nnc(CNc2ccc(F)cc2)o1,4.3%
21,CCC(=O)Nc1ccc2c(c1)C(=O)N(C)[C@@H]1CC[C@@H](CC(=O)N[C@@H](C)c3ccccc3)O[C@@H]1CO2,-1.27%
22,CS(=O)(=O)Nc1ccc(C2=NN(S(C)(=O)=O)C(c3cccs3)C2)cc1 (centres undefined),58.2% (active)
23,COc1ccc(-c2ccc3c(c2)O[C@H](CN(C)Cc2ccccc2C(=O)O)[C@H](C)CN([C@@H](C)CO)S3(=O)=O)cc1,4.05%
24,O=C(NCc1ccccc1)c1onc(CSc2nc3ccccc3[nH]2)c1C(=O)NCc1ccccc1,-3.03%
25,O=C(NCC1CCCCC1)NCC1CCCCC1,44.8% (active)
26,O=C(CSc1nc2ccccc2c(=O)n1-c1ccccc1F)N1CCOCC1,-4.38%
27,CC(OC(=O)c1cc2ccccc2[nH]1)C(=O)N(C)c1ccccc1 (centres undefined),7.66%

row,SMILES,reporter increase
1,CN1CCN(C(=O)C[C@H]2C[C@H]3c4cc(NC(=O)Nc5ccccc5F)ccc4O[C@H]3[C@H](CO)O2)CC1,2.41%
2,C=C(C)CSc1nnc(-c2ccc(C)cc2)n1N,57.8% (active)
3,C[C@H](CO)N1C[C@H](C)[C@H](CN(C)Cc2ccncc2)Oc2ccc(NC(=O)C3CCCCC3)cc2CC1=O,4.88%
4,Cc1ccc(S(=O)(=O)NCC[C@H]2CC[C@@H](NC(=O)C3CCOCC3)[C@@H](CO)O2)cc1,-2.84%
5,O=C1C=C(c2ccc(Cl)cc2)C(=O)N1Nc1ccccc1,-0.361%
6,CC(C)C(=O)Nc1c(C(=O)c2ccc(F)cc2)oc2ccccc12,-8.19%
7,COc1cccc(C(=O)Nc2ccc3c(c2)C(=O)N(C)[C@@H]2CC[C@H](CC(=O)NCCCN4CCOCC4)O[C@H]2CO3)c1,6.81%
8,C[C@H](CO)N1C[C@H](C)[C@@H](CN(C)Cc2ccccn2)Oc2ncc(-c3cccc(F)c3)cc2C1=O,0.648%
9,O=C(c1cc(COc2c(F)cccc2F)on1)N1CCSCC1,53.1% (active)
10,COc1ccc(NC(=O)Nc2ccc3c(c2)C(=O)N([C@H](C)CO)C[C@H](C)[C@@H](CN(C)C(=O)Nc2ccc(OC)cc2)OCCCC[C@H](C)O3)cc1,3.33%
11,C[C@H]1CN([C@@H](C)CO)C(=O)CCCn2cc(nn2)CO[C@H]1CN(C)C(=O)Nc1ccc(F)cc1,-7.14%
12,COc1cccc(/C=C/C(=O)Nc2ccc3c(c2)OCCO3)c1,52.9% (active)
13,Cc1nc2ccccc2c(-c2ccccc2)c1C(=O)c1ccccc1,-1.09%
14,C[C@H](CO)N1C[C@H](C)[C@@H](CN(C)C(=O)Nc2ccc3c(c2)OCO3)OCCCC[C@H](C)Oc2ccc(NC(=O)Nc3ccc(F)cc3)cc2C1=O,4.31%
15,COC(=O)c1ccc(CNC(=O)c2ccc3oc(C(C)C)nc3c2)cc1,49% (active)
16,O=C(NC(=S)Nc1ncccn1)c1ccccc1Br,44.5% (active)
17,CS(=O)(=O)Nc1ccc2c(c1)[C@@H]1C[C@H](CC(=O)NCc3ccccn3)O[C@@H](CO)[C@@H]1O2,0.762%
18,COc1ccccc1NC(=O)C1CCCN(c2cc(C)nc3ncnn23)C1 (centres undefined),-8.67%
19,CN1[C@@H]2CN(C(=O)c3ccc(F)cc3)c3ccccc3[C@@H]2[C@@H]1CO,2.63%
20,CC(C)(C)n1nc2c(c1NC(=O)c1cc3ccccc3o1)CSC2,-2.69%
21,Brc1ccc2nc(-c3ccccc3)c(Cc3ccccc3)n2c1,18%
22,CC(=O)Nc1ccc(S(=O)(=O)Nc2ccc(N3CCOCC3)c(F)c2)cc1,0.869%
23,Cc1ccc(Nc2nc(C)cc(C)c2C(N)=O)cc1,-0.241%
24,COCC(=O)Nc1ccc2c(c1)OC[C@H](C)N(C(=O)c1ccccn1)C[C@@H](C)[C@H](OC)CN(C)C2=O,-4.41%
25,Fc1ccccc1COc1ccccc1CNCc1ccncc1,2.36%
